# Experimental data taken from PubChem BioAssay AID504339 (National Center for Advancing Translational Sciences (NCATS), 2011).
# Among all 390,000 compounds or so, about 17,000 (4.4%) were called active. Roughly 8% stayed inconclusive and do not appear here. The entries come from a sample that favours actives as a whole. Unmarked numbers belong to inactive results. The call rests on the fitted dose curve; in most records, active means well fitted inhibition curve with a large enough effect; inconclusive means small, poorly fitted or top-dose-only effect; inactive means no such curve, though single readings can be large or run the other way.
# Target: Lysine-specific demethylase 4A (Homo sapiens) (UniProt O75164)
# Experiment: qHTS Assay for Inhibitors of JMJD2A-Tudor Domain; further: nearly all actives have a fitted effect of over 50% in size
# Conditions: AlphaScreen JMJD2A-Tudor / H3K4me3 peptide binding; series mostly up to 114 µM; activity change, negative = inhibition: at the top concentration
# From the text: JMJD2A is a jumonji-domain-containing lysine demethylase that uses Fe(II) together with 2-OG to effect oxidative demethylation of histones. Methylation is one of many […] modification that affect epigenetic transcription. […] It is proposed that the functions of JmjD2A binding to the histones, is to maintain marks after they are installed and to spread the modifications by […], establishing a self-propagating cycle for rapid methylation over a large area of chromatin. […] Thus, small molecule targeting of the JMJD2A-tudor domain interaction with its target methylhistone mark is expected to enable sophisticated experiments probing the fine regulatory pathways leading to selective demethylation of a given methyllysine locus based on the methylation state of adjacent histone marks. A quantitative high throughput AlphaScreen has been developed to identify small molecule inhibitors based on a protocol published by NCGC and SGC [4].
# Although AlphaScreen has significant advantages with its utility in a variety of epigenetic target assays, the primary screening data provided in this deposition should be used with caution due to the prevalence of screening artifacts. The top compound concentration tested was high (>100uM) in this assay, which increases number of actives and potential artifacts. An AlphaScreen counterscreen is highly recommended to be run against any putative actives to eliminate non-specific artifacts. Alternatively, one can use other AlphaScreen assays in PubChem to filter out promiscuous hits.
# [1] Lee, J. et al. Distinct binding modes specify the recognition of methylated histone H3K4 and H4K20 by JMJD2A-tudor. Nat Struct Mol Biol. 15(1); 109-11. 2008. PMID: 18084306
# [2] Yasgar, et al. Compound Management for Quantitative High-Throughput Screening. JALA. 2008 Apr;13(2):79-89. PMID: 18496600
# [3] Inglese, et al. Quantitative high-throughput screening: a titration-based approach that efficiently identifies biological activities in large chemical libraries. Proc Natl Acad Sci. 1;103(31):11473-8. 2006. PMID: 16864780
# [4] Quinn et al. A homogeneous method for investigation of methyl-dependent protein-protein interactions in epigenetics. Nucleic Acids Res., 38(2):e11. 2010. PMID: […]
# [5] Baell,Holloway. New substructure filters for removal of pan assay interference compounds (PAINS) from screening libraries and for their exclusion in bioassays. J Med Chem. 53(7):2719-40. 2010. PMID: 20131845
# NIH Molecular Libraries Probe Production Network [MLPCN]
# NIH Chemical Genomics Center [NCGC]
# Structural Genomics Consortium (SGC)
# To each well of a 1,536w plate, 2ul of JMJD2A-Tudor (final 100nM) and 1ul biotinylated histone peptide methylated at Lys4 [b-H3(1-18)K4me3] (final 50nM) were added in 1x PBS buffer, pH 7.4, containing 0.01% Tween-20, using a nanoliter dispenser. Formation of a protein-peptide complex proceeded at room temperature for 30 min. A Kalypsys pin-tool transferred 23nl of library compound solution in DMSO to each well. Following a 30 min incubation of the protein-peptide complex with compounds at room temperature, a mixture of 40 µg/mL each streptavidin-coated donor and nickel chelate acceptor AlphaScreen beads (final 10 µg/mL) was added in a 1ul dispense for a final volume of 4ul, followed by a brief centrifugation (1000 rpm, 1 min). Plates were incubated protected from the light for 20 min at room temperature. Microplates were then read on an EnVision multilabel plate reader using the 1,536 plate HTS AlphaScreen aperture (excitation time 80 ms, measurement time 240 ms).
# On the % scale 0 is the no-effect control and ±100 the full control effect; potency means the concentration at half of the fitted maximal effect.
# Sequence of Lysine-specific demethylase 4A (Homo sapiens) (O75164 whole entry, looked up, the tested form may be a part): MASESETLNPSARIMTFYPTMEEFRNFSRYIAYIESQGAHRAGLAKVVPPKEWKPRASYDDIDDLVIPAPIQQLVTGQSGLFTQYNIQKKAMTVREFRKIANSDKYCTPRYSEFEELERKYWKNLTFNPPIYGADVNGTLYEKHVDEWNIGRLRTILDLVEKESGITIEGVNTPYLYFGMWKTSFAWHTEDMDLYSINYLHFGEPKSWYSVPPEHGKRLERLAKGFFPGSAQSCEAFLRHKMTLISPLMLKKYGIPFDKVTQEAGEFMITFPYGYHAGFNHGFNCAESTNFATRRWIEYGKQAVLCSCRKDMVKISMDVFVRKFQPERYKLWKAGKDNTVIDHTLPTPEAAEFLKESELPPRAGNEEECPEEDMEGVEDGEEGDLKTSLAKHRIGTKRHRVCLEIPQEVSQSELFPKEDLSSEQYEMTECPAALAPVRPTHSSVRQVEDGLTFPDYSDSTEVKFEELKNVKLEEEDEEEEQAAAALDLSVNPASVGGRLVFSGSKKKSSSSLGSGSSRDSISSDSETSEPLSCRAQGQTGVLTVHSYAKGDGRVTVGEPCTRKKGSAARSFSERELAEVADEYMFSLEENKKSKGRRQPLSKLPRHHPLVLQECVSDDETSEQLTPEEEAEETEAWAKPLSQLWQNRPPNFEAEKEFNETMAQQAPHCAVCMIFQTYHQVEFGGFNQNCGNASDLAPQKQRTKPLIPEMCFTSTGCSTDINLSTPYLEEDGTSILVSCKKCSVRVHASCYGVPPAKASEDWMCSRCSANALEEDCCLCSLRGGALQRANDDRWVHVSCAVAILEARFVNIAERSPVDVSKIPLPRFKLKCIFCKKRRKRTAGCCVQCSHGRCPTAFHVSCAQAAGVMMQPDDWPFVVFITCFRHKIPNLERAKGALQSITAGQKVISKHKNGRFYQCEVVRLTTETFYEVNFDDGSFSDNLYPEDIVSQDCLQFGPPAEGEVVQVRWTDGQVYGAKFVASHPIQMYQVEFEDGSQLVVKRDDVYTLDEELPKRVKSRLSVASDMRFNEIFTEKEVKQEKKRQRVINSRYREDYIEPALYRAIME
SMILES,"activity change, negative = inhibition [%]",Potency
CCOc1ccc(C2CC(=O)c3c([nH]c(C(=O)OCc4ccccc4)c3C)C2)cc1 (centres undefined),-34.6,–
O=S(=O)(c1cccs1)N1CCN(Cc2ccccc2)CC1,-5.93,–
CCOC(=O)c1cnc2c(C)cc(Cl)cc2c1NCCc1ccc(OC)c(OC)c1,-1.04,–
Cc1cccc(C(=O)NCCc2nc3ccccc3n2Cc2ccccc2Cl)c1,1.68,–
C=CC1=C(C(=O)O)N2C(=O)[C@@H](NC(=O)/C(=N/OCC(=O)O)c3csc(N)n3)[C@H]2SC1,–,25.1 µM (active)
COc1cc(/C=C/C(=O)OCC(=O)NC(=O)NCc2ccccc2)ccc1OCC#N,-14.3,–
Cc1cc(NC(=O)CCC(=O)N(CC(=O)NCC2CCCO2)c2ccccc2)no1 (centres undefined),-10.2,–
Cc1ccccc1CNC(=O)Cn1c(C)c2cnn(-c3ccccc3)c(=O)c2c1C,-6.71,–
O=C(CN1CCN(c2ccc(F)cc2)CC1)Nc1cccc(C(F)(F)F)c1,-25.8,–
COC(=O)c1ccc(COc2ccc(/C=C/C(=O)c3ccc(OC)c(CSCC(=O)O)c3)cc2OC)cc1,–,50.1 µM (active)
Cc1cc(C)n2ncc(C(=O)N3CCCC3)c2n1,-14.2,–
COc1cc(C(=O)CCc2ccc3c(c2)OCO3)cc(OC)c1OC,-1.38,–
Cc1ccc(S(=O)(=O)N(Cc2nc(-c3ccc(Cl)cc3)no2)C2CCCCC2)cc1,13.2,–
CCOC(=O)c1cc2c(=O)n3ccccc3nc2n(CC2CCCO2)c1=NC(=O)c1ccccc1Br (centres undefined),5.12,–
CN(C)/C=C/C(=O)c1ccccc1F,5.26,–
CCOC(=O)c1c(C)[nH]c(C)c1S(=O)(=O)NCC(=O)NCc1cccc(C)c1,-9.42,–
CCOc1cc(CN2CCN(C(=O)CC(C)C)CC2)ccc1OC,–,3.16 µM (active)
CCOc1ccc(CCNC(=O)c2c(C)oc3ncn(C)c(=O)c23)cc1,2.91,–
CCCn1ccc2c(OCC(=O)NCc3ccc(F)cc3)cccc2c1=O,4.22,–
CCc1cccc(OC2OC(CO)C(O)C(O)C2NC(C)=O)c1 (centres undefined),-1.03,–
O=C(Nc1ccc(C(=O)OCc2cc(=O)n3nc(C4CC4)sc3n2)cc1)c1ccc(F)cc1,8.94,–
Cc1sc2ncn(CC(=O)N3CCN(c4ccc(F)cc4)CC3)c(=O)c2c1S(=O)(=O)N1CCN(c2ncccn2)CC1,-19.1,–
Cc1nc(-c2ccccc2)sc1C(=O)/C=C/N(C)C,–,44.7 µM (active)
Nc1ccc(N=Nc2ccccc2Cl)c(N)n1,–,25.1 µM (active)
O=C(NCC(c1cccnc1)N1CCc2ccccc21)c1cccc(C(F)(F)F)c1 (centres undefined),-7.89,–

SMILES,"activity change, negative = inhibition [%]",Potency
O=C(CN1CCN(c2ccc(O)cc2)CC1)Nc1ccc(-c2ccccc2)cc1,–,50.1 µM (active)
COc1ccccc1-n1cn[nH]c1=S,–,25.1 µM (active)
O=c1ccc2c(-c3ccccc3S(=O)(=O)O)c3ccc(O)c(O)c3oc-2c1O,–,0.708 µM (active)
C=CC1=C(C(=O)O)N2C(=O)[C@@H](NC(=O)/C(=N\OCC(=O)O)c3csc(N)n3)[C@H]2SC1,–,20 µM (active)
COC(=O)c1ccc(NC(=O)c2cccc3c2C(=O)N(C2CCCCC2)C3)cc1,-5.33,–
O=C(CCc1n[nH]c(=O)[nH]c1=O)N/N=C/c1ccc(Br)o1,-13.1,–
CCc1c(C)sc(NC(=O)c2ccc(Br)o2)c1C(=O)OC,71.5,–
COc1ccc(CN2C(=O)C(NC(=O)c3cccc(C)c3)(C(F)(F)F)N=C2c2ccccc2)cc1 (centres undefined),-25,–
COc1ccc(CNc2nc(-c3ccc(Cl)cc3)nn2S(=O)(=O)c2ccc(C)cc2)cc1,-7.22,–
Cn1c(=O)[nH]c(=O)c2c1nc(N1CCN(CCO)CC1)n2CCSc1nc2ccccc2s1,-14.6,–
Cc1cccc(NC(=O)CSCC(=O)Nc2nnc(C3CC3)s2)c1,-2.27,–
Cc1cc2c(s1)c1cnn(Cc3c(F)cccc3Cl)c(=O)c1n2C,-4.79,–
CCOc1ccccc1NC(=O)Cn1c2ncccc2c(=O)n1-c1ccc(C)c(C)c1,-11.4,–
Cc1cc(NC(=O)CSc2nnc(-c3ccco3)n2N)no1,-18.8,–
CCCN(CCC)CCNC(=O)Cn1cnc2sc(C)c(S(=O)(=O)N3CCC(C)CC3)c2c1=O,-15.4,–
COc1ccc(C)cc1-n1c(-c2ccc(C)cc2)cc2c1CC(C)(C)CC2=O,-27.3,–
C=CCn1c(COc2ccccc2C)nnc1SCC(=O)O,-21.3,–
CCOc1cc(C(=O)Nc2nnc3n2CCS3)cc(OCC)c1OCC,-10.6,–
Cc1cccc(Nc2nc(C)nc(N)c2S(=O)(=O)c2ccccc2)c1,-11.2,–
O=C(CSc1ncn[nH]1)Nc1ccnc2ccccc12,-14.5,–
COC(=O)c1ccccc1NS(=O)(=O)c1ccc2c(c1)CCCN2C(C)=O,-8.33,–
COC(=O)c1cc(NC(=O)CCS(=O)(=O)c2cc(Br)cc3c2N(C(=O)C2CC2)CC3)cc(C(=O)OC)c1,–,inactive
Fc1ccc(/C=N/n2c(COc3ccccc3)n[nH]c2=S)cc1,–,56.2 µM (active)
COc1ccc(CC(=O)N/N=C(\C)c2ccccn2)cc1,–,89.1 µM (active)
